JMJD2A Tudor inh = qHTS Assay for Inhibitors of JMJD2A-Tudor Domain. AlphaScreen JMJD2A-Tudor / H3K4me3 peptide binding. Potency, µM (titrated, usually from 114 µM), for inactives: top-dose activity change, negative = inhibition, most hits filed as inhibitors. hit rate 4.4% among 390,000; also: potency is read from the fitted curve at half-maximal effect; % is scaled to controls: 0 for no effect and ±100 for the full control effect; nearly all actives have a fitted effect of over 50% in size
BAZ2B block = qHTS Assay for Inhibitors of BAZ2B; AlphaScreen BAZ2B-H3K14Ac peptide displacement; hit rate 4.4% among 360,000; Bromodomain adjacent to zinc finger domain protein 2B (Homo sapiens), Q9UIF8; Potency, µM (highest dose often 114 µM), without a hit: at the highest dose activity change, negative = inhibition, hits mostly inhibitors; also: potency is read from the fitted curve at half-maximal effect; % is scaled to controls: 0 for no effect and ±100 for the full control effect; nearly all actives have a fitted effect of over 60% in size
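Multi-concentration screen (max 110 uM) measuring displacement of acetylated histone H3 peptide from BAZ2B by AlphaScreen, using 50 nM protein, 50 nM peptide and 10 ug/mL streptavidin donor plus Ni-chelate acceptor beads.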
G9a inh = qHTS Assay for Inhibitors of Histone Lysine Methyltransferase G9a; Histone-lysine N-methyltransferase EHMT2 (Homo sapiens), Q96KQ7; G9a H3K9 monomethylation, AlphaScreen, 2 h; Potency, µM (highest dose often 102 µM), inactives show at the highest dose activity, negative = inhibition, hits mostly inhibitors; hit rate 8.8% among 350,000; AID 504332, 2011; also: potency is read from the fitted curve at half-maximal effect; % is scaled to controls: 0 for no effect and ±100 for the full control effect; nearly all actives have a fitted effect of over 75% in size
Target sequence (Q96KQ7 913-1193 limits assumed): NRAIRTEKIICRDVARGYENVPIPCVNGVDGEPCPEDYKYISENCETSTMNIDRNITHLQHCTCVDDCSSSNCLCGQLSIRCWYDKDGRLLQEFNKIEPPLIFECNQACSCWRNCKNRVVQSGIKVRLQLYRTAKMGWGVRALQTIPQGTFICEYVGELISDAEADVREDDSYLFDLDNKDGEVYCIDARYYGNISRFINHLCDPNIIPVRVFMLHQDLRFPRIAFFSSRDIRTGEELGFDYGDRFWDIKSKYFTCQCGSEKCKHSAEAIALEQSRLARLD
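Chemiluminescent proximity detection of H3K9 monomethylation, read after 10 min bead incubation in the dark. Reaction: 20 nM G9a, 500 nM biotin-H3K9 peptide, 20 uM SAM cofactor, 2 h, room temperature, following 15 min enzyme-compound preincubation.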
PLK1 PBD inh = qHTS for Inhibitors of PLK1-PDB (polo-like kinase 1 - polo-box domain): Primary Screen | Serine/threonine-protein kinase PLK1 (Homo sapiens), P53350 | Plk1 PBD binding of FITC phosphopeptide, fluorescence polarization | Potency, µM, inactives show max response, negative = inhibition, hits mostly inhibitors | hit rate 2.8% among 360,000 | AID 720504, 2013; also: potency is read from the fitted curve at half-maximal effect; series mostly up to about 57 µM; % is scaled to controls: 0 for no effect and ±100 for the full control effect; nearly all actives have a fitted effect of over 65% in size
HP1b binding inh = HTS for Inhibitors of HP1-beta Chromodomain Interactions with Methylated Histone Tails. AID 540317, 2011. Chromobox protein homolog 1 (Homo sapiens), P83916. AlphaScreen HP1-beta / biotin-H3K9me3 peptide binding. hit rate 0.56% among 390,000. Potency, µM (highest dose often 114 µM), inactives show top-dose activity change, negative = inhibition, hits mostly inhibitors; also: potency is read from the fitted curve at half-maximal effect; nearly all actives have a fitted effect of over 70% in size
Target sequence (P83916 whole entry, looked up): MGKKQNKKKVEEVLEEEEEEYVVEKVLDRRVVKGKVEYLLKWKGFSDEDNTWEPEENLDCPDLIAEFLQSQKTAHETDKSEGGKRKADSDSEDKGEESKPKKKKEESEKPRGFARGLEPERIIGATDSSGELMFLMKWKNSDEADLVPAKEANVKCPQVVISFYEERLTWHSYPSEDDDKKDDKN
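Compound inhibition of the preformed complex between 50 nM HP1-beta and 50 nM biotinylated H3K9me3 peptide was read by AlphaScreen. Buffer was PBS pH 7.4 with 0.01% Tween-20. Incubations ran 30 min at room temperature, with 10 ug/mL donor/acceptor beads.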
PI5P4K alpha inh = qHTS for Inhibitors of phosphatidylinositol 5-phosphate 4-kinase (PI5P4K); PI5P4Kalpha enzyme, ADP-Glo luminescence, 60 min; hits give low values; hit rate 1.2% among 330,000; max response, %; AID 652105, 2013; active = max response of -50% or lower; inconclusive = between -30% and -50%; inactive = -30% or higher; also: value at the top dose of about 77 µM; % is scaled to controls: 0 for no effect and ±100 for the full control effect
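Enzyme plus substrate dispensed, test compounds pinned in, then ATP (5 microM final) added. After 60 min at RT, ADP-Glo reagent 1 for 45 min and reagent 2 for 30 min preceded luminescence imaging.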
Numbers without * were called inactive; ? = inconclusive; . = no result given; [ ] = another dose, or the depositor's remark. Shown are actives, neighbours in structure and some others; about 12% of the full set was active somewhere. Unless noted, calls follow the shape of the dose curve; as a rule, active = well fitted curve in the direction sought with a large enough effect; inconclusive = small, poorly fitted or top-dose-only effect, or another doubt; inactive = no such curve, though single readings can be large; an effect the other way counts as inactive or inconclusive.

SMILES	JMJD2A Tudor inh	BAZ2B block	G9a inh	PLK1 PBD inh	HP1b binding inh	PI5P4K alpha inh
N#Cc1ccc(OCC(O)CN2CCN(CC(O)COc3ccc(C#N)cc3)CC2)cc1 (stereo not drawn)	-20%	4%	29%	-11%	-9%	-8
CC(=O)N(C)Cc1ccc(C(=O)CCl)cc1	7%	-9%	?	5.3µM*	?	0
Clc1ccc(-c2nn3c(C4COc5ccccc5O4)nnc3s2)cc1 (stereo not drawn)	-23%	-22%	7.1µM*	21µM*	?	.
CC(C)c1ccc(NC(=O)Nc2nc(C(N)COCc3ccccc3)cs2)cc1 (stereo not drawn)	.	.	.	6%	.	2
CCOC(=O)c1cc(OC)c2cccc(CN3CCCC(C)(C(=O)NCCOC)C3)c2c1 (stereo not drawn)	.	.	.	-2%	.	2
CCOC(=O)C1(CC)CC(CSc2nc3ccccc3[nH]2)OC1=O (stereo not drawn)	89µM*	?	-9%[12.7 µM]	2%	14%	-5
C#CC[N+]1(CC#Cc2ccccc2)CCCCC1	-1%	-5%	19%[59 µM]	-2%	48%	8
O=C(CSc1n[nH]c(-c2ccccc2Cl)n1)N1CCN(c2ccc(F)cc2)CC1	-14%	-3%	-5%[59 µM]	.	10%[57 µM]	.
O=C(/C=C/c1ccco1)NC(=S)Nc1ccc(O)c(-c2nc3ccccc3s2)c1	?	-4%	40µM*	-20%	-1%	-18
O=C(Nc1nnc(SCc2ccccc2)s1)C1=COCCO1	-11%	10%	-9%	-14%	28%	-8
CCCCn1c(N)c(N(CCOC)C(=O)c2cc(-c3ccc(F)cc3)nc3ccccc23)c(=O)[nH]c1=O	-10%	2%	45µM*	-1%	36%	2
FC(F)(F)c1nc2ccccc2n1CCNc1nc(CN2CCCCC2)cs1	-23%	-35%	45µM*	-12%	27%	-9
CCCCC(=O)NNC(=S)NC(=O)c1ccc(C)cc1	-13%	6%	11µM*	-16%	14%	-6
Cc1ccc(S(=O)(=O)n2nc(C)c(Br)c2C)c(C)c1C	58%	6%	71µM*	-10%	139%	15
Cc1ccc(CNn2cn[nH]c2=S)cc1	8.9µM*	.	.	2%	38%	8
CCSc1oc(-c2ccc(F)cc2)nc1S(=O)(=O)c1ccc(C)cc1	8%	3%	18µM*	.	78%	.
COc1ccc(N2CCN(C(C)C(=O)N3CCCC3)CC2)cc1 (stereo not drawn)	0.79µM*	32µM*	?	-6%	?	-24
S=C(NC1CCCCC1)c1ccc2c(c1)OCO2	-31%	-12%	?	19µM*	-30%	.
Cc1ccc(S(=O)(=O)n2nc(-c3ccco3)nc2SCc2ccccc2)cc1	-29%	?	?	-2%	21%	-5
CC(=O)c1cccc(OCc2cc(C(=O)N(C)CCC3CCOCC3)no2)c1	11%	-3%[57.1 µM]	45µM*	?	35%	-1
CCOCCc1nnc(NC(=O)C(=O)c2cc(C)n(-c3cccc(Cl)c3)c2C)s1	-6%	4%	-35%[59 µM]	.	35%	.
COc1ccc(C(O)c2nc(-c3ccc(OC)c(OC)c3)cs2)cc1 (stereo not drawn)	.	.	.	3%	.	0
CCn1c(-c2ccc(C)cc2)n[nH]c1=S	7.9µM*	-24%	1.3µM*	-15%	16%	-2
CN1CCN(C2=Cc3cc(Cl)ccc3Sc3cc(F)ccc32)CC1	56µM*	22µM*	13µM*	-4%	-46%	2
O=C(NC1CCCCC1)n1c(=O)oc2ccccc21	38%	7%	18%[59 µM]	?	133%	.
SMILES	JMJD2A Tudor inh	BAZ2B block	G9a inh	PLK1 PBD inh	HP1b binding inh	PI5P4K alpha inh
CCOC(=O)C(=Cc1ccc(F)cc1)C(=O)OCC	.	7%	.	.	.	.
Cc1ccc(Cl)cc1N1CCN(C(=O)Cc2c(C(=O)O)c(C)cn2C)CC1	-27%	?	7%[59 µM]	.	14%	.
CCOC(=O)c1cccc(NC(=O)CCc2c(C)nc3c4cccnc4nn3c2C)c1	-8%	-1%	16%[59 µM]	.	46%	.
Cn1cccc1CC(=O)N/N=C/c1ccco1	-25%	?	.	-8%	2%	1
CCN(CC)S(=O)(=O)c1ccc(NC(=O)Cc2cccs2)cc1	-23%[11.4 µM]	71µM*	-7%[59 µM]	27µM*	?	?
CCOC(=O)c1oc2c(c1C)-c1nn(Cc3cccc(Cl)c3)cc1CC2	1%	3%	29%[59 µM]	.	68%	.
CC1CC(=O)c2c(cc3c(-c4c(O)cc(O)c5c(O)c6c(cc45)OC(C)CC6=O)c(O)cc(O)c3c2O)O1 (stereo not drawn)	45µM*	40µM*	?	27µM*	?	-80*
Cc1cccc(N(C)S(=O)(=O)c2cc(-c3cnc(C4CC4)o3)ccc2C)c1	3%	-1%	-11%[12.7 µM]	.	18%	.
